Screen size: about 310,000 compounds; about 14,000 (4.5%) showed an effect of 50% or more. Effects have a minus sign here. This is one part of a sample in which strong results are shown more often than they occur.
Target: human ether-à-go-go-related gene (hERG) potassium channel (human, UniProt Q12809)
Assay: primary screen, population patch clamp on CHO cells stably expressing hERG; higher = less effect of the substance
Procedure: Briefly, Chinese hamster ovary (CHO) cells stably expressing the hERG channel were dislodged from tissue culture flasks and dispensed into PPC plates. […] During the recording, background leak currents were estimated by a 100 ms step to -80 mV from an initial holding potential of -70 mV and subtracted from the subsequent current measurement. The campaign was conducted in two phases using slight differences in recording protocol. In the first phase, the initial voltage pulse used a 100 ms step to -30 mV from a holding potential of -70 mV, a 2 s conditioning step to +25 mV, and a 2 s test step to -30 mV. During the second phase of the screen, the potential during the conditioning step was raised to +45 mV. In both phases of the campaign, a secondary voltage pulse was applied using the same parameters as the second phase initial pulse. The initial and secondary pulses were applied in the absence of compound, and upon application of 1 μM and 10 μM test concentrations. […]
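Note: peak tail current of the secondary pulse compared with the same well before compound.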

Sequence of human ether-à-go-go-related gene (hERG) potassium channel (Q12809 whole entry, looked up): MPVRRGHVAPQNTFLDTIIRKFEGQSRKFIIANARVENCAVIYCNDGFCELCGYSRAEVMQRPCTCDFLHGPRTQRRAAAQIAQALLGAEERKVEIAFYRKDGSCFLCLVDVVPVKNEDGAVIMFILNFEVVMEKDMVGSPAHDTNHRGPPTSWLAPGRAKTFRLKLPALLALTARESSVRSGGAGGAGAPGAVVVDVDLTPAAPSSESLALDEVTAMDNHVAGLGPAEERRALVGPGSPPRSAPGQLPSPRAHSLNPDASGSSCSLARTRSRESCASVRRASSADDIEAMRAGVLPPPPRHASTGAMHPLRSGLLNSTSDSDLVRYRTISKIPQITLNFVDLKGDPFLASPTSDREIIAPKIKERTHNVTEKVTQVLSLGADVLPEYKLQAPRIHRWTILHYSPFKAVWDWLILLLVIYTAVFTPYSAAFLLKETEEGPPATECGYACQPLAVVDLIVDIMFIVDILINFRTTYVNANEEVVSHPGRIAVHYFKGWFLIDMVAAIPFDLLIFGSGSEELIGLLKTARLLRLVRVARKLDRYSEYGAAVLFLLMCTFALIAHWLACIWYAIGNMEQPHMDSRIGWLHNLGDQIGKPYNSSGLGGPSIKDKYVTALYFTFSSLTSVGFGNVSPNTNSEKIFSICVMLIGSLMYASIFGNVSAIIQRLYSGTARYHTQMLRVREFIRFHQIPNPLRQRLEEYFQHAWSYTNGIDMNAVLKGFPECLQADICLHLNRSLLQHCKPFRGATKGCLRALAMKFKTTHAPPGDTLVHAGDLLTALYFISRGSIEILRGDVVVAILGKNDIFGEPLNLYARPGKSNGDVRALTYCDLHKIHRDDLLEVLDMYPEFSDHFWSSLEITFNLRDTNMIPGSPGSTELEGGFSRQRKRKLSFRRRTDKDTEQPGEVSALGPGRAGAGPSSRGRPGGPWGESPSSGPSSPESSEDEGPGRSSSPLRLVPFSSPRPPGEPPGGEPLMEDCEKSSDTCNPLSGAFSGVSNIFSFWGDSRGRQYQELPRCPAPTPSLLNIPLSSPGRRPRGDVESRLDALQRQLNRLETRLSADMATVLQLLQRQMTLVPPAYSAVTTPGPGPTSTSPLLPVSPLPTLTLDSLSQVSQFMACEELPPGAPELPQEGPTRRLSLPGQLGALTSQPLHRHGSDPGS

| Structure (SMILES) | hERG current change (%, negative = inhibition) at 10uM |
| --- | --- |
| COC(=O)c1cc(NC(=O)Cn2nc(C)n3cccc3c2=O)cc(C(=O)OC)c1 | 4.88% |
| CC(Nc1cc(C)cc(C)c1)=[N+](C)CCNS(=O)(=O)c1ccc(Cl)cc1.[I-] | -48.5% |
| O=C(c1ccc(OC2CCN(Cc3cccc(F)c3)CC2)cc1)N1CCCCC1 | -23.4% |
| CCOc1cccc(C(=O)NC(=S)Nc2cccc(C)c2)c1 | 6.87% |
| COC(=O)c1ccc(C(=O)N2CCCC(CNC(=O)c3ccc(F)cc3)C2)cc1 (stereo not drawn) | -5.82% |
| Br.Cn1c(=N)n(CC(=O)c2ccccc2)c2ccccc21 | -12.4% |
| CC12CN3CN(C1)CC(c1ccccc1)(C3)C2=O | 12.7% |
| O=C(NCCN1CCOCC1)Nc1ccccc1 | -6.63% |
| COc1ccc(C(=O)N(CCc2ccccc2)Cc2cccs2)c(OC)c1 | -15.9% |
| COc1ccc(NC(=O)CN2CCN(S(=O)(=O)N(C)C)CC2)cc1 | -4.55% |
| CCOC(=O)N1CCC(NC(=O)CSCc2nc(-c3ccccc3Cl)oc2C)CC1 | -19.5% |
| Cc1ccc2c(C(=O)CN3CCCC(C)C3)c(C)[nH]c2c1 (stereo not drawn) | -14.8% |
| Cc1ccc(N(CC(O)CN2CCOCC2)S(=O)(=O)c2ccc([N+](=O)[O-])cc2)cc1 (stereo not drawn) | -65.2% |
| CN1CCN(c2ccc(NC(=O)c3ccc4c(c3)OCO4)cc2)CC1 | -38.3% |
| O=C(COC(=O)Cn1cnc2ccccc21)Nc1cc(S(=O)(=O)N2CCOCC2)ccc1Cl | -0.439% |
| CN(C)CCCN(C(=O)c1ccco1)c1nc2c(F)cccc2s1.Cl | -73.2% |
| NS(=O)(=O)c1ccc(CNC(=S)NCc2ccc(F)cc2)cc1 | 9.61% |
| CC(C)N1C(=O)CCC1C(=O)NCCc1ccccc1 (stereo not drawn) | -6.11% |
| CCN(CC)CCCNC(=O)c1cn(-c2cccc(OC)c2)c(=O)c2ccccc12 | -68.5% |
| CN(/N=C/c1ccc(C(C)(C)C)cc1)C1=NCCN1 | -71.6% |
| CCOC(=O)c1ccc(NC(=O)COc2ccccc2CNCCO)cc1 | -24% |

| Structure (SMILES) | hERG current change (%, negative = inhibition) at 10uM |
| --- | --- |
| Cc1ccc(-n2nc3c(=O)n(CC(=O)NCCC4=CCCCC4)nc(C)c3c2C)cc1 | 2.08% |
| CCc1nc(CN2CCN(c3cc(C(F)(F)F)ccn3)CC2)c(C)[nH]1 | -45.2% |
| COc1cc(NC(=O)c2ccc(Br)o2)ccc1NC(=O)c1ccccc1Cl | -22.4% |
| O=C(NCCN1CCOCC1)c1cccc(S(=O)(=O)N2CCCCCC2)c1 | 7.38% |
| CN(CCCNC(=O)c1cc2c(Cl)nc3ccccc3c2s1)Cc1ccccc1 | -44.3% |
| CN(Cc1ccccc1)S(=O)(=O)c1ccc(NS(C)(=O)=O)cc1 | -55.5% |
| Cn1cnc(S(=O)(=O)NCc2ccccc2)c1 | 2.77% |
| Cc1ccc(C(O)c2ccc(-n3ccnc3)cc2)cc1 (stereo not drawn) | -1.74% |
| CCOC(=O)N1CCN(Cc2cn[nH]c2-c2ccc(-c3ccccc3)cc2)CC1 | -54.8% |
| COc1ccc2[nH]c(=O)c(CN(CC3CCCO3)C(=O)Nc3ccccc3)cc2c1 (stereo not drawn) | -2.72% |
| CCCCN(CCCC)CCNC(=O)CSCc1ccc(C)cc1.O=C(O)C(=O)O | -63.2% |
| CCOC(=O)C1CCN(S(=O)(=O)c2ccc(OC)c(Cl)c2)CC1 | 9.79% |
| Cc1[nH]c2ccccc2c1C(c1ccncc1)N1CCN(c2ccccn2)CC1 (stereo not drawn) | 8.61% |
| O=C(CN1CCOCC1)Nc1cc(C(F)(F)F)ccc1Cl | -0.356% |
| Cl.O=C(c1ccco1)N1CCN(C/C=C/c2ccccc2)CC1 | -38% |
| COc1ccc(C(c2nnnn2Cc2cccs2)N2CCN(c3ccccc3)CC2)cc1OC (stereo not drawn) | -63.5% |
| CCc1nnc(NC(=O)CSc2nc3cc(OC)c(OC)cc3cc2C)s1 | 5.07% |
| O=C(CN(C(=O)CCC(=O)Nc1ccccn1)c1ccc2c(c1)OCCO2)NCCc1ccccc1 | 2.29% |
| CCOC(=O)c1ccc(COC(=O)CNC(=O)CNC(=O)Cc2ccccc2)cc1 | -57.2% |
| Cc1ccc(N=C2C(=O)Nc3ccccc32)cc1C | 7.9% |
| COc1ccc(C2=NN(C(=O)CCC(=O)O)C(c3ccc(Br)cc3)C2)cc1 (stereo not drawn) | 29.9% |

| Structure (SMILES) | hERG current change (%, negative = inhibition) at 10uM |
| --- | --- |
| Cn1c(SCc2ccc(C#N)cc2)nnc1-c1ccncc1 | -19.7% |
| COc1ccc(Cl)cc1NC(=O)CN(C)C(=O)c1cccc(-n2cnnn2)c1 | -53.6% |
| CN(CCCNC(=O)CCC(=O)N1CCOc2ccccc21)Cc1ccccc1 | -30.7% |
| CCCCc1cc(C)c(S(=O)(=O)c2ccccc2C)c(=O)[nH]1 | 3.69% |
| NS(=O)(=O)c1ccc(CCNC(=O)c2cc(-c3ccccc3)nc3ccccc23)cc1 | -10.4% |
| CCN(CC)c1ccc(N=Cc2ccc(N(CC)CC)cc2O)cc1 | 0.156% |
| Fc1ccccc1-c1nc(NCc2ccco2)c2ccccc2n1 | -2.1% |
| CCOC(=O)N1CCN(C(=O)c2cc3cc(Cl)ccc3[nH]2)CC1 | -15.7% |
| COc1ccccc1C(=O)N/C(=C\c1cn(C)c2ccccc12)C(=O)NCCCn1ccnc1 | 3.22% |
| COc1ccc(CN2CCN(C)CC2)cc1OCc1ccccc1 | -19% |
| Cc1oc2ncnc(N)c2c1C | 8.52% |
| CCN(CC)CCn1c2c(c(SCC(=O)Nc3cc(C)cc(C)c3)nc1=O)CCC2 | -62.1% |
| COc1ccc(NC(=O)CS(=O)CC(=O)NCC2OCCc3ccccc32)cc1 (stereo not drawn) | 16.2% |
| Cc1noc(C)c1COC(=O)[C@@H](NC(=O)c1ccccc1)C(C)C | 11.5% |
| COC(=O)c1cc(C(=O)OCC(=O)N(C)C2CCS(=O)(=O)C2)cc([N+](=O)[O-])c1 (stereo not drawn) | 7.96% |
| Cc1ccc(CN2CCN(CC(=O)NCc3ccc(Cl)cc3)C2=O)cc1 | -50.4% |
| c1ccc(Nc2c3c(nc4ncnn24)CCC3)cc1 | -54.5% |
| O=C(Cn1ncc2c([nH]c3ccccc32)c1=O)Nc1ccc(CN2CCCCC2)cc1 | -65.8% |
| Cc1ccc(C)c(N2CCN(CC(=O)Nc3ccc4[nH]c(=O)[nH]c4c3)CC2)c1 | -3.56% |
| N#Cc1ccc(Oc2cc(C(F)(F)F)nc(-c3ccccn3)n2)cc1 | 5.26% |
| O=C(/C=C/c1ccc(Cl)c([N+](=O)[O-])c1)c1cccnc1 | -6.3% |

| Structure (SMILES) | hERG current change (%, negative = inhibition) at 10uM |
| --- | --- |
| Cc1ccccc1-c1ncc(CN2CCC(CO)(CCCc3ccccc3)CC2)cn1 | -10.9% |
| O=C(CN1CCN(c2ccccn2)CC1)Nc1cc(C(F)(F)F)ccc1Cl | -3.6% |
| Cc1cc([N+](=O)[O-])ccc1NC(=O)CSc1nncn1-c1ccccn1 | -28.1% |
| CCC(CC)C(=O)Nc1c(C(=O)N2CCN(c3ccccc3)CC2)oc2ccccc12 | 3.17% |
| CCSC(=O)NC12CC3CC(CC(C3)C1)C2 | 6.27% |
| COc1cc(SC)ccc1C(=O)N1CCN(c2ccccc2)CC1 | -17.2% |
| Cc1nn(-c2ccccc2)c(C)c1C(=O)OCC(=O)N1CC(=O)Nc2ccccc21 | 1.89% |
| Cc1ccc(C)c(-c2cc(C(=O)NC3CC3)c3ccccc3n2)c1 | -61.1% |
| COc1ccc(/C=N/NC(=O)c2cccnc2)cc1CN1CCOCC1 | 13.6% |
| Cc1ccc(NS(=O)(=O)c2ccc(NC(=O)N3CCCCC3)cc2)cc1 | 8.78% |
| COc1ccccc1-c1nnc(SC)n1C | 36.9% |
| Cc1cccc(C(C)(C)C)c1OCCOCCN1CCCC1 | -20.6% |
| COc1ccc(NC(C)=O)cc1S(=O)(=O)N(C)Cc1c(C)nn(-c2ccccc2)c1C | -13% |
| CCCCNC(=O)c1ccc(CS(=O)(=O)c2ccc(C)cc2)o1 | 15.1% |
| CC(C)Oc1ccc(C2CC(=O)N(c3ccccc3)C2=O)cc1 (stereo not drawn) | 6.47% |
| CCN(Cc1ccccc1)C(=O)c1cc(COc2c(F)cccc2F)on1 | 3.85% |
| CCCCCc1nc2c(c(=O)c3ccccc3n2C)c(=O)n1C1CCCCCC1 | 1.32% |
| Cc1ccc(N(C)S(=O)(=O)c2ccc3[nH]cc(C(=O)NCCCN4CCOCC4)c(=O)c3c2)cc1C | -16.5% |
| C=CCn1c(SCCN2CCCCC2)nc2c1c(=O)[nH]c(=O)n2C | -47.3% |
| CC(C)(c1ccccc1)c1ccc(OCC(O)CN2CCCC2)cc1.Cl (stereo not drawn) | -60.3% |
| COC(=O)CC1SCCNC1=O (stereo not drawn) | 9.08% |

Source: paper PMC4336329 (PLoS ONE, 2015)
